Here are results for 40 compounds from PubChem BioAssay (NCATS).

Results filed as inconclusive are left out. Entries that show only a call come without a potency. Activity calls are given as the source filed them. Calls follow the shape of the dose curve; as a rule, active = well fitted inhibition curve with a large enough effect; inconclusive = small, poorly fitted or top-dose-only effect; inactive = flat fitted curve, though single readings scatter.
Potency is read from the fitted curve at half-maximal effect.

The test deals with CP203. Kind of test: qHTS profiling for inhibitors of Plasmodium falciparum proliferation (AID 504749). Also: nearly all actives have a fitted effect of over 60% in size. The following applies: P. falciparum in erythrocytes, SYBR Green DNA, 72 h; series mostly up to 28.7 µM. The text has this:
NIH National Institute of Allergy and Infectious Diseases [NIAID] NIH Chemical Genomics Center [NCGC] MLPCN Grant: None Assay Provider: Xinzhuan Su, NIAID NCGC Assay Overview: Plasmodium falciparum is a virulent malarial parasite that kills 1-2 million people worldwide each year. Transmitted by mosquitoes, the sporozoite form of the parasite enters the blood stream to infect hepatocytes, where they become merozoites that infect red blood cells (erythrocytes). Within erythrocytes, merozoites begin a […] cycle of growth and division, after which the parasite is released to infect new red blood cells. Gametocytes, which form within erythrocytes as well, circulate in the bloodstream and are ingested by the mosquito, thereby completing the life cycle. To profile malarial isolates for differential chemical responses and to identify inhibitors of malarial growth, an assay that measures P. falciparum growth and replication within erythrocytes was employed. This assay uses a DNA binding fluorescent dye (SYBR Green) to detect parasite DNA following cell lysis. Because mature erythrocytes lack DNA, only Plasmodium-derived DNA is detected.
NCGC Assay Protocol Summary: The SYBR Green viability assay was adapted from a method described previously (Plouffe et al., 2008). For screening 3 ul culture medium was dispensed into 1536 well black clear bottom plates (Aurora Biotechnologies) using a Multidrop Combi (Thermo Fisher Scientific Inc.), 23 nL compounds in DMSO were added by a pin tool (Kalypsys), and 5 ul of erythrocytes infected with P. falciparum (0.3% parasitemia, 2.5% hematocrit final concentration) were added. The plates were incubated at 37 C in a humidified incubator in 5% CO2 for 72 h, and 2 ul lysis buffer (20 mM Tris HCl, 10 mM EDTA, 0.16% saponin, 1.6% triton X, 10X SYBR Green I supplied as 10,000X […] by Invitrogen) was added to each well. The plates were mixed for 25 sec with gentle shaking and incubated overnight at room temperature in the dark. The following morning, fluorescence intensity at 485(14) nm excitation and 535(25) nm emission wavelengths was measured on an EnVision (Perkin Elmer) plate reader. Plate reads were normalized relative to the control inhibitor (0.29 uM artemisinin) and vehicle (DMSO) wells present on each plate and then corrected by an algorithm using vehicle-only control plates at the beginning and end of the compound plate stack.
For the compound `CCC(=O)NCCC1CCc2ccc3c(c21)CCO3` (stereo not given), the Potency result was “inactive”.
In the case of `CO[C@H](C(=O)[C@@H](O)[C@@H](C)O)C1Cc2cc3cc(O[C@H]4C[C@@H](O[C@H]5C[C@@H](O)[C@H](O)[C@@H](C)O5)[C@@H](O)[C@@H](C)O4)c(C)c(O)c3c(O)c2C(=O)[C@H]1O[C@H]1C[C@@H](O[C@H]2C[C@@H](O[C@H]3C[C@](C)(O)[C@H](O)[C@@H](C)O3)[C@H](O)[C@@H](C)O2)[C@H](O)[C@@H](C)O1` (stereo not given in full), the Potency is 2.69 µM (active).
In the case of `CC[N+](C)(C)Cc1ccccc1Br`, the Potency result was “inactive”.
On to `CCCCCCCCCCCCCC[n+]1ccc(C)cc1`, for which the Potency is 3.79 µM (active).
For the compound `CCCCC(C)(O)C/C=C/[C@H]1[C@H](O)CC(=O)[C@@H]1CCCCCCC(=O)OC` (stereo not given in full), the Potency entry was “inactive”.
The same measure for `CCCCC(CC)COC(=O)CC(C(=O)OCC(CC)CCCC)S(=O)(=O)O` (stereo not given): “inactive”; for `O=S(=O)(O)c1cc(O)c2c(N=Nc3ccc(Nc4ccccc4)c4c(S(=O)(=O)O)cccc34)cc(S(=O)(=O)O)cc2c1`: “inactive”; for `CCCC(=O)Nc1ncnc2c1ncn2C1OC2COP(=O)(O)OC2C1OC(=O)CCC` (stereo not given): “inactive”.
The same measure for `CCNC(=O)[C@@H]1CCCN1C(=O)[C@H](CCCN=C(N)N)NC(=O)[C@H](CC(C)C)NC(=O)[C@@H](Cc1c[nH]c2ccccc12)NC(=O)[C@H](Cc1ccc(O)cc1)NC(=O)[C@H](CO)NC(=O)[C@H](Cc1c[nH]c2ccccc12)NC(=O)[C@H](Cc1cnc[nH]1)NC(=O)[C@@H]1CCC(=O)N1`: 6.75 µM (active).
For `COC(=O)C1=C(C#N)NC(C)=C(C(=O)OC(C)C)C1c1cccc([N+](=O)[O-])c1` (stereo not given), the Potency was 7.57 µM (active).
As for `CCN(CC)Cc1cc(Nc2ccnc3cc(Cl)ccc23)ccc1O`, the Potency is 0.144 µM (active).
`CC(NNC(=O)c1ccccc1)c1ccccc1` (stereo not given): the Potency entry is “inactive”.
As for `CCOC(=O)C1=C(C)NC(C)=C(C(=O)OCC)C1c1ccccc1C=CC(=O)OC(C)(C)C`, the Potency is 19 µM (active).
With `NC(=O)c1ncn(C2OC(CO)C(O)C2O)n1` (stereo not given), the Potency entry was “inactive”.
The same measure for `Nc1c(N=Nc2ccc(-c3ccc(N=Nc4cc(S(=O)(=O)O)c5ccccc5c4N)cc3)cc2)cc(S(=O)(=O)O)c2ccccc12`: “inactive”.
The same measure for `C=CCSSSCC=C`: “inactive”; for `O=C(O)CCC(=O)C(=O)O`: “inactive”.
With `CCOc1ccc2c(c1)C(C)=CC(C)(C)N2`, the Potency result was “inactive”.
`CC1=C(/C=C/C(C)=C/C=C/C(C)=C/C=C/C=C(C)/C=C/C=C(C)/C=C/C2=C(C)C(=O)CCC2(C)C)C(C)(C)CCC1=O`: the Potency entry is “inactive”.
For the compound `Nc1ncnc2c1ncn2[C@@H]1O[C@H](COP(=O)(O)OP(=O)(O)OP(=O)(O)O)[C@@H](O)[C@H]1O`, the Potency result was “inactive”.
Take `COCC(=O)Nc1cc(Sc2ccccc2)ccc1N=C(NC(=O)OC)NC(=O)OC`: the Potency entry is “inactive”.
Consider `CCN(CC)CCOc1ccc(-c2nc3cc(Cl)ccc3s2)cc1`, for which the Potency result is “inactive”.
In the case of `O=S(=O)(O)O`, the Potency entry is “inactive”.
To `CCCC(=O)O[C@]1(C(=O)CCl)[C@H](C)C[C@@H]2[C@H]3CCC4=CC(=O)C=C[C@]4(C)[C@@]3(F)C(=O)C[C@@]21C` belongs 4.78 µM (active).
With `CC(C(=O)O)c1ccc(N2Cc3ccccc3C2=O)cc1` (stereo not given), the Potency entry was “inactive”.
As to `Cc1cn([C@H]2C[C@H](O)[C@@H](CO)O2)c(=O)[nH]c1=O`, the Potency result was “inactive”.
As to `C[C@H]1C[C@H]2[C@@H]3CCC4=CC(=O)C=C[C@]4(C)[C@@]3(F)[C@@H](O)C[C@]2(C)[C@@]1(O)C(=O)CO`, the Potency result was “inactive”.
To `CC(=O)Oc1c(C)cc(OCC(O)CNC(C)C)c(C)c1C` (stereo not given) belongs “inactive”; to `C[C@]12O[C@H](C[C@]1(O)CO)n1c3ccccc3c3c4c(c5c6ccccc6n2c5c31)CNC4=O`, 0.269 µM (active).
The same measure for `C[C@]12CCC(=O)C=C1CC[C@@H]1[C@@H]2[C@@H](O)C[C@@]2(C)[C@H]1CC[C@]2(O)C(=O)COP(=O)(O)O`: “inactive”.
Take `O=CCCCC=O`: the Potency result is “inactive”.
Take `C#C[C@]1(O)CC[C@H]2[C@@H]3CCC4=CCCC[C@@H]4[C@H]3C(=C)C[C@@]21CC`: the Potency result was “inactive”.
Consider `O=C(COc1ccc(Cl)cc1)OCCNC12CC3CC(CC(C3)C1)C2`, for which the Potency result is “inactive”.
Turning to `CC(Cc1ccc(O)c(O)c1)C(C)Cc1ccc(O)c(O)c1` (stereo not given), the Potency entry is “inactive”.
As for `CC(C)N=c1cc2n(-c3ccc(Cl)cc3)c3ccccc3nc-2cc1Nc1ccc(Cl)cc1`, the Potency entry is “inactive”.
As to `CC1=C(/C=C/C(C)=C/C=C/C(C)=C/C=C/C=C(C)/C=C/C=C(C)/C=C/C2=C(C)CCCC2(C)C)C(C)(C)CCC1`, the Potency entry was “inactive”.
Take `Cc1ccccc1`: the Potency entry was “inactive”.
Turning to `Cc1c(C)c2c(c(C)c1O)CC[C@@](C)(CCC[C@H](C)CCC[C@H](C)CCCC(C)C)O2`, the Potency entry is “inactive”.
To `CC1(C)C(C=C(Cl)Cl)C1C(=O)OCc1cccc(Oc2ccccc2)c1` (stereo not given) belongs “inactive”; to `CN1C(=O)CN2CCc3ccccc3C2c2cc(Cl)ccc21` (stereo not given), “inactive”.
